Data taken from the supplement of paper PMC11732987, “Enantioselective OTUD7B fragment discovery through chemoproteomics screening and high-throughput optimisation” (Communications Chemistry, 2025).

Tests used:
Assay in all cases: log2 ratio of Biotin-Ahx-Ub-VS probe labelling (fragment/DMSO); higher = less target engagement (more negative = stronger competition), active = hit call of the paper (q ≤ 0.05, log2 ratio ≤ -1)
Details in all cases: compound concentration: 200 uM; treatment time: 3 h
USP19 = molecular target: T1, USP19 (UniProt O94966)
T1 sequence (whole entry): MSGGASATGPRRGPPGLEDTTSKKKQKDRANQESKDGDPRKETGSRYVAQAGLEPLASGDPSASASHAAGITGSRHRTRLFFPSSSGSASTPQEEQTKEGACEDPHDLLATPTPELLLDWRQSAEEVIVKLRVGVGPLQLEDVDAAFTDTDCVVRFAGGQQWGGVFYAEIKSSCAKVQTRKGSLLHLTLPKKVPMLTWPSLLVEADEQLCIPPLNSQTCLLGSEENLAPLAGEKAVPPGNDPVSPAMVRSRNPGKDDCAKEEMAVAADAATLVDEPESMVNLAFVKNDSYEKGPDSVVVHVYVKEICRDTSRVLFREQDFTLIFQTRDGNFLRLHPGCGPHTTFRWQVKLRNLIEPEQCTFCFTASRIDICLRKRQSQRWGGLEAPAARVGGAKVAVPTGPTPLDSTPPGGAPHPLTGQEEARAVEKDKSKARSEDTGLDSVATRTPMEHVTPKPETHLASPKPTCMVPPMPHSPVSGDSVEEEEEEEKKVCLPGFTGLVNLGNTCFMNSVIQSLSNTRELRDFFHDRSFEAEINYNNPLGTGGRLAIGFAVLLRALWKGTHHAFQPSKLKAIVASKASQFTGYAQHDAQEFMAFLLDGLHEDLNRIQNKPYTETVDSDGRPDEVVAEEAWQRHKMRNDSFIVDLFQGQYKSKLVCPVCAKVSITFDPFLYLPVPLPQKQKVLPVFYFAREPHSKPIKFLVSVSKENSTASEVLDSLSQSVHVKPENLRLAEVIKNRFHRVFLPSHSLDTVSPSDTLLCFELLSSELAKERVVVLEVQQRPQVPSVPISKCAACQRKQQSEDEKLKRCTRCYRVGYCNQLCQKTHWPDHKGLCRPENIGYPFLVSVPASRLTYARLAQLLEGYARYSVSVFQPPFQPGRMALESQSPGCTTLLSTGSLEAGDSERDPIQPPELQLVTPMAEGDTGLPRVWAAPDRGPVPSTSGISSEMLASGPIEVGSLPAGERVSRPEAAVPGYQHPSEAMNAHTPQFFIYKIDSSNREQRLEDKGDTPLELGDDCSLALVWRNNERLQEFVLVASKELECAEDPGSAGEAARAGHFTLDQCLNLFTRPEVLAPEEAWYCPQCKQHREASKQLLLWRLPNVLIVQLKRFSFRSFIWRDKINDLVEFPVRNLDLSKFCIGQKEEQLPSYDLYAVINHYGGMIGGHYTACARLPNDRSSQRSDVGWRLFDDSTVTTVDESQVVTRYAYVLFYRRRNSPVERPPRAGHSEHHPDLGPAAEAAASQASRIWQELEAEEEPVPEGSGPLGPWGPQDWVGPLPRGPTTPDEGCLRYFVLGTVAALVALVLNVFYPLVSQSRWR
In short: (§1)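 Global-median-normalised Spectronaut label-free quantities were compared by unpaired t-test, and values are average log2 ratios of fragment over vehicle. Only proteins with ≥2 unique peptides were used. HEK293T lysate (495 µg per sample) was treated in triplicate with fragment at 200 µM or vehicle for 3 h and then with Biotin-Ahx-Ub-VS at 0.5 µM final for 1 h. Labelled DUBs were then NeutrAvidin-enriched, digested with LysC and trypsin, and run by diaPASEF LC-MS/MS.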

USP24 = USP24 (UniProt Q9UPU5)
Chain of USP24 (Q9UPU5 whole entry): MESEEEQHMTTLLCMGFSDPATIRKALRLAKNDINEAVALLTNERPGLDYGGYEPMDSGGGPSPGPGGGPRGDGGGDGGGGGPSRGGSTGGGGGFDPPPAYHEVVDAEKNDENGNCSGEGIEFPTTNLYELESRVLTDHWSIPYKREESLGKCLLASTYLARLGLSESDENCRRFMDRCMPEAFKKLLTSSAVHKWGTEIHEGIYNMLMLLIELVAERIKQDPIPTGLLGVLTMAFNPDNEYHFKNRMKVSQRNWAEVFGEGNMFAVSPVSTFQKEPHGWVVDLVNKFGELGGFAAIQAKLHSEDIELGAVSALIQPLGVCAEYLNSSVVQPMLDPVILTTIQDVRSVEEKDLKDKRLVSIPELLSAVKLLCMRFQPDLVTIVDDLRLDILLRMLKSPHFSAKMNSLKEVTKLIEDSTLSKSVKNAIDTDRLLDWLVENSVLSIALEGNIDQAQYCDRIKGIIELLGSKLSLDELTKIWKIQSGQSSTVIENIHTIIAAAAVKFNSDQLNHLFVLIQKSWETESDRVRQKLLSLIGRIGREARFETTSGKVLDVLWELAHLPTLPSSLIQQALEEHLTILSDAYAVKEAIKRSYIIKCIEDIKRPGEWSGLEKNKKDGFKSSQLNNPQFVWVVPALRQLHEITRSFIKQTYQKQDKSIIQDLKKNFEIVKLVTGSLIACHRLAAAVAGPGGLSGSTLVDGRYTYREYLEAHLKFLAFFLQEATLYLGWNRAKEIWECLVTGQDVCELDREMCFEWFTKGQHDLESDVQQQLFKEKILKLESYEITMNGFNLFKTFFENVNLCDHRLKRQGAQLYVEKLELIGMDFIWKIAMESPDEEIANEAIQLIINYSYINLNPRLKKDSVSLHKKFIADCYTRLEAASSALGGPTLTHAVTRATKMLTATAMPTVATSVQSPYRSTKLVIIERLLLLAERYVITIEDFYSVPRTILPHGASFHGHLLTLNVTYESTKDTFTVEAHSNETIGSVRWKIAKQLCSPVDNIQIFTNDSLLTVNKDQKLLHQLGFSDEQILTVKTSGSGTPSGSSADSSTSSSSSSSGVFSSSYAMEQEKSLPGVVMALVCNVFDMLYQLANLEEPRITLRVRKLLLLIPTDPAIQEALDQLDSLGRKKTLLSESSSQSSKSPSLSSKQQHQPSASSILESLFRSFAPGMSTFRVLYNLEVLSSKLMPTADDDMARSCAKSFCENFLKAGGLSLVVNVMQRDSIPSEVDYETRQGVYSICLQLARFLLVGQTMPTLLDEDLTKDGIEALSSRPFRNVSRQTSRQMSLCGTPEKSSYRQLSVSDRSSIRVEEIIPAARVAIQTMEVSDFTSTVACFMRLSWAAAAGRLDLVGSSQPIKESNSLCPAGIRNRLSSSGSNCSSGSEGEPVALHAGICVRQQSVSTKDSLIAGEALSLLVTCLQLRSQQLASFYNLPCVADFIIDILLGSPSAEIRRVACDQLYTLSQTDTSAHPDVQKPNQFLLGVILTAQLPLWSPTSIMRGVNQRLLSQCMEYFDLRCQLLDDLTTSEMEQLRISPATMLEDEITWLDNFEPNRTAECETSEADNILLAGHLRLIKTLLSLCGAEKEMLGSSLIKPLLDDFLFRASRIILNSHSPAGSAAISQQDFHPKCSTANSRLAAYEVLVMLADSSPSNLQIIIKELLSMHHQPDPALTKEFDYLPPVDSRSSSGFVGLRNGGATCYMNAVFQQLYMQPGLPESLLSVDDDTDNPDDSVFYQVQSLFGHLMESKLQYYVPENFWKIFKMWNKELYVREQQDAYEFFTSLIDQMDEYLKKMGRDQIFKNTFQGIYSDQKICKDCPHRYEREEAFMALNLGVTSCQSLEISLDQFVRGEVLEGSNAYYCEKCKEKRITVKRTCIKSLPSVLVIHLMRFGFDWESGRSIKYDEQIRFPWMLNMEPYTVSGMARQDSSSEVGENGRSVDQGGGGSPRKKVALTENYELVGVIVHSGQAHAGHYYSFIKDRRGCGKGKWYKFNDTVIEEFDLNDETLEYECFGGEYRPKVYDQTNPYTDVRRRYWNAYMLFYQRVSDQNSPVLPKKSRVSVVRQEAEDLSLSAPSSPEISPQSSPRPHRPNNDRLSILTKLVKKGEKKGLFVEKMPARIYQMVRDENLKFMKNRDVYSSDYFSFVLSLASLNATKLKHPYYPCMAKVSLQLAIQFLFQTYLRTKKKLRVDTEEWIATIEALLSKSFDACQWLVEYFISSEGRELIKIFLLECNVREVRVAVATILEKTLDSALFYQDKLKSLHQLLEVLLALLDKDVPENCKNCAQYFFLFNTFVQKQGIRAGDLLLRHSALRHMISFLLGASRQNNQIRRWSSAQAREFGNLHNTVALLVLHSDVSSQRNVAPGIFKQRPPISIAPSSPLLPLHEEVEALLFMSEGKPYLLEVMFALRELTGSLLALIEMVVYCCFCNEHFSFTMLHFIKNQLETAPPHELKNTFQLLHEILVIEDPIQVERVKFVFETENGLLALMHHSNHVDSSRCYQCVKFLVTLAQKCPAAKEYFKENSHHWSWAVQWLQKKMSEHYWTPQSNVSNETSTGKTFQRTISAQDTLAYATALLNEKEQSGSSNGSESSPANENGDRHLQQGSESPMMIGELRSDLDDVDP
In short: as §1

USP25 = molecular target: T2, USP25 (UniProt Q9UHP3)
T2 sequence (whole entry): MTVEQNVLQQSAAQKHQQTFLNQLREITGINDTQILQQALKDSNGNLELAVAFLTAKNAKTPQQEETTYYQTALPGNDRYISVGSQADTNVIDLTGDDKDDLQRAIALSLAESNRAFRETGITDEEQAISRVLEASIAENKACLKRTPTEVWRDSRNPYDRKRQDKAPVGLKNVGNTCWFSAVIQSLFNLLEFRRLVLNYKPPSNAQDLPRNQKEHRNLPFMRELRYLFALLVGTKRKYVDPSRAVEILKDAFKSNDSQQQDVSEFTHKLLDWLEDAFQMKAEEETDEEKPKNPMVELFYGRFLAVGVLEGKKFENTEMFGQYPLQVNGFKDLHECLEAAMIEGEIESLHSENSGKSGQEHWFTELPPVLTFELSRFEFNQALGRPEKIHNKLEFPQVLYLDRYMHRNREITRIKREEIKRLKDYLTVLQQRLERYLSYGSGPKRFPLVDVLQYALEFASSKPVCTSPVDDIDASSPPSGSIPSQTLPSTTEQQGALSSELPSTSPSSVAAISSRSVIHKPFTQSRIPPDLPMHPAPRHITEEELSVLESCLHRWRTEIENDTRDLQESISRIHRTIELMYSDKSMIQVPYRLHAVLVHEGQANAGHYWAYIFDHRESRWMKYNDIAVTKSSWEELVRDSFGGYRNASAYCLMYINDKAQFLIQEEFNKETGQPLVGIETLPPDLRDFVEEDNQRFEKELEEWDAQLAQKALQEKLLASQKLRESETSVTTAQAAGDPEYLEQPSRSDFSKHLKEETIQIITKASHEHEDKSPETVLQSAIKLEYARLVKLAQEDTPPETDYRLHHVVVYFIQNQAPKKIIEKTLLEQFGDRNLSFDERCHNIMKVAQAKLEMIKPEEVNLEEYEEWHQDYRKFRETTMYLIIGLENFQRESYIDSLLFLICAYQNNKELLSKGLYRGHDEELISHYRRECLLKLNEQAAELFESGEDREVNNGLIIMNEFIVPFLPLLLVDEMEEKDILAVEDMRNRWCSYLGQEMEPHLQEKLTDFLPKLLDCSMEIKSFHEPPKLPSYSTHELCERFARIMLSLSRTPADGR
In short: as §1

USP28 = molecular target: T3, USP28 (UniProt Q96RU2)
T3 sequence (whole entry): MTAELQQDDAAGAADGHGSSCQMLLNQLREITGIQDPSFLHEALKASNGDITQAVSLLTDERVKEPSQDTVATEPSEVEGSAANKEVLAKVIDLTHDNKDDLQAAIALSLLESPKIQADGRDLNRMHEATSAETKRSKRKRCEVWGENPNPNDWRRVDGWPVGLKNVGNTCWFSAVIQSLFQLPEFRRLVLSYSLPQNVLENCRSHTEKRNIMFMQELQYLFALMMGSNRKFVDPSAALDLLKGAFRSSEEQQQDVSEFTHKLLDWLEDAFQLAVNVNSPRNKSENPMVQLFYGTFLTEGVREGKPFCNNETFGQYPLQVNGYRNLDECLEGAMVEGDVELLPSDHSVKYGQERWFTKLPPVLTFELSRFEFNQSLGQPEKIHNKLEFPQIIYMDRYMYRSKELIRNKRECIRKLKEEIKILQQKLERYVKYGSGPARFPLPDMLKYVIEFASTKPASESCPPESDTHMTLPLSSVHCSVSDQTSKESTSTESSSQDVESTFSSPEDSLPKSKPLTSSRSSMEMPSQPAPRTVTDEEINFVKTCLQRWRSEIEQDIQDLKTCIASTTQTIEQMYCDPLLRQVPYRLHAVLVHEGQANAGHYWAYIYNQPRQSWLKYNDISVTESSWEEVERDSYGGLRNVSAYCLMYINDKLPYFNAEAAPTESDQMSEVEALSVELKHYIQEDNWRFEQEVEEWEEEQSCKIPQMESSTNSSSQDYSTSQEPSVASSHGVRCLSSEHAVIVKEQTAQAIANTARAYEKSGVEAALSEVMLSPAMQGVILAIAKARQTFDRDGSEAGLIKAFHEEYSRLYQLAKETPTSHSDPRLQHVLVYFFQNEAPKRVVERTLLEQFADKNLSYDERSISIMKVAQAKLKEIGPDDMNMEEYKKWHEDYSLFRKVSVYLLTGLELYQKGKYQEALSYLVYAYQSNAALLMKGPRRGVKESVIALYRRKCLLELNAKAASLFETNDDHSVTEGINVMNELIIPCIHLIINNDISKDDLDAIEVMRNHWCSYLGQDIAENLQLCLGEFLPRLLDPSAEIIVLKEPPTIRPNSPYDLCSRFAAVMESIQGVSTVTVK
In short: as §1

Measured: log2 ratio of Biotin-Ahx-Ub-VS probe labelling

CN(CCc1ncc(Br)cn1)C(=O)CCl.Cl
inactive: USP19 -0.155 | USP24 -0.487 | USP25 -0.445 | USP28 -0.622
